Experimental data from PubChem BioAssay.
Active and inactive are the calls of the source. Unless noted, no rule for the calls is given here.

What was measured:
[1] = compounds binding Alexa647 anti-His antibody – biochemical, small-molecule microarray, 635 nm fluorescence, artefact control for SMM control protein annotation, primary screen (AID 1128); details: higher = more signal;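 also: score merges feature fluorescence with signal-to-noise for each printed compound spot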
[2] = system: Human papillomavirus type 1a E7 protein (residues 1-88); test: HPV1a E7 small-molecule binders, primary screen, biochemical, small-molecule microarray, residues 1-88, 635 nm (AID 1129); details: small-molecule microarray binding, fluorescence 635 nm; higher = more signal
[3] = molecular target: Focal adhesion kinase 1 (Homo sapiens) (UniProt Q05397); test: PTK2 protein binding on printed compound slides – biochemical, small-molecule microarray, 635/667 nm fluorescence, BSA, DTT, primary screen (AID 1130); details: 635 nm fluorescence, higher = more signal;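 also: composite of spot emission at 667 nm and signal to noise over triplicate slides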
Focal adhesion kinase 1 (Homo sapiens), sequence (Q05397 whole entry, looked up): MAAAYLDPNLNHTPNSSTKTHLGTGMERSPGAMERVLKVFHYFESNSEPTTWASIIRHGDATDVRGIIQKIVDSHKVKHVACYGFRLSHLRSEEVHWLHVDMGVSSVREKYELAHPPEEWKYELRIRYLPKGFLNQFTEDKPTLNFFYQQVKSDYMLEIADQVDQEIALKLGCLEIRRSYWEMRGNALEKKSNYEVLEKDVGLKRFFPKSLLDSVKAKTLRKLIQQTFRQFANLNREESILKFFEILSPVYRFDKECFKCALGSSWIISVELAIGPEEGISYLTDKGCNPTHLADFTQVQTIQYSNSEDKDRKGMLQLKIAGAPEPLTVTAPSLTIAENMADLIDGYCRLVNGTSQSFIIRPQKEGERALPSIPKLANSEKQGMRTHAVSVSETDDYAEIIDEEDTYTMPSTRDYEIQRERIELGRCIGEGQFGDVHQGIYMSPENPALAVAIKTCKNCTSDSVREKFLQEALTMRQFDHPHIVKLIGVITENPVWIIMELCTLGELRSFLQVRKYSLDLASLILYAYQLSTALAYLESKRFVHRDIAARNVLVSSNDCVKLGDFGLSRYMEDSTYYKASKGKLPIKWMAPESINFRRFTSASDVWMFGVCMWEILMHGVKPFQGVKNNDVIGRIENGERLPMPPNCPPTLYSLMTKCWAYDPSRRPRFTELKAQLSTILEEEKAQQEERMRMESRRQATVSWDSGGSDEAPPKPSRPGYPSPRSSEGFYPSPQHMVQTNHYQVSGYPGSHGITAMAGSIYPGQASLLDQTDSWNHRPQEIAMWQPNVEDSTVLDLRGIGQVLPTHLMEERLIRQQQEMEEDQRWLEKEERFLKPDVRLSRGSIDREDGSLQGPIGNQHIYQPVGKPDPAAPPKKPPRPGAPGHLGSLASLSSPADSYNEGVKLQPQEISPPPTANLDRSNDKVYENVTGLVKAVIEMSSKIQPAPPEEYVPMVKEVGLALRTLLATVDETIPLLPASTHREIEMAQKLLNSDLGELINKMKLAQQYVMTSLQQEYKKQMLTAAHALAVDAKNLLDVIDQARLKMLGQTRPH

[4] = system: Fibrinogen (Alexa647-labelled); test: Alexa647-fibrinogen binding to printed small molecules – biochemical, small-molecule microarray, 635/667 nm fluorescence, artefact control for SMM control-protein annotation, profiling panel (AID 1131); details: fibrinogen-A647 binding fluorescence, higher = more signal;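 also: z-score merges 667 nm fluorescence with per-spot signal-to-noise over triplicate slides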
[5] = molecular target: Follistatin (Homo sapiens) (UniProt P19883); test: FST protein binding to printed compounds – biochemical, small-molecule microarray, 635/667 nm fluorescence, primary screen (AID 1132); details: 635 nm fluorescence, higher = more signal
Follistatin (Homo sapiens), sequence (P19883 whole entry, looked up): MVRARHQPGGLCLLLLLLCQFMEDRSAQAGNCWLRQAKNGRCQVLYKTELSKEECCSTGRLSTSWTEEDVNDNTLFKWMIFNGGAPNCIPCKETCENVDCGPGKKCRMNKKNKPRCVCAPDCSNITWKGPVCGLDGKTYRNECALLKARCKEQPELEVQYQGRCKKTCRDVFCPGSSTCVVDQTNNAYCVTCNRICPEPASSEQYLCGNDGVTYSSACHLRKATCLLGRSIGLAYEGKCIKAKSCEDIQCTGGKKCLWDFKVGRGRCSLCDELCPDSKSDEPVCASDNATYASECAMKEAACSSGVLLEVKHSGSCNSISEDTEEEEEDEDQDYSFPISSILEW

[6] = molecular target: Fibroblast growth factor 2 (Homo sapiens) (UniProt P09038); test: basic fibroblast growth factor binding to printed compounds – biochemical, small-molecule microarray, 635/667 nm fluorescence, primary screen (AID 1133); details: FGF2, fluorescence 635/667, higher = more signal
Fibroblast growth factor 2 (Homo sapiens), sequence (P09038 whole entry, looked up): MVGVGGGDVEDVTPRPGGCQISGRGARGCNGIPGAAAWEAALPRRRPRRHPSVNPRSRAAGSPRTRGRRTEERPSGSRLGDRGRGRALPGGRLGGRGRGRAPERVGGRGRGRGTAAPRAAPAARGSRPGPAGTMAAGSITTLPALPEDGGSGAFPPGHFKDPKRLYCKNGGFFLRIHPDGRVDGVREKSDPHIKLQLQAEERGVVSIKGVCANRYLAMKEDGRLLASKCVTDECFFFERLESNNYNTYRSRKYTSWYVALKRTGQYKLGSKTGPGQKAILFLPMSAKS

[7] = JC-1 mitochondrial potential readout, lung cancer cells – cell-based, A549, JC-1 fluorescence, basal, 24 h, 100 nL, profiling panel (AID 1138); details: higher = more signal;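 also: A549 lung adenocarcinoma cells under basal conditions with no added stimulus; test concentration not given here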
Lefty1 = Lefty1 protein binding to printed compounds – biochemical, small-molecule microarray, 635/667 nm fluorescence, primary screen (AID 1139); details: fluorescence 635/667, higher = more signal
[8] = system: wheat germ agglutinin (Triticum aestivum), Alexa647-labelled; test: Alexa647-WGA lectin binding to printed small molecules – biochemical, small-molecule microarray, 635/667 nm fluorescence, artefact control for SMM control-protein annotation, profiling panel (AID 1140); details: WGA-A647 binding, 635 nm fluorescence, higher = more signal;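 also: score merges 667 nm feature emission with signal to noise over triplicate slides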
[9] = molecular target: Luciferin 4-monooxygenase (Photinus pyralis) (UniProt P08659); test: inhibition of purified Photinus pyralis luciferase – biochemical, luminescence, purified enzyme, 2006 set, primary screen (AID 1141); details: purified firefly luciferase, SteadyGlo luminescence, 30 min; higher = more signal, called active from +8 up or from −8 down;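 also: cell-free assay with purified firefly luciferase at 100 ng per well in PBS; test concentration not given here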
Luciferin 4-monooxygenase (Photinus pyralis), sequence (P08659 whole entry, looked up): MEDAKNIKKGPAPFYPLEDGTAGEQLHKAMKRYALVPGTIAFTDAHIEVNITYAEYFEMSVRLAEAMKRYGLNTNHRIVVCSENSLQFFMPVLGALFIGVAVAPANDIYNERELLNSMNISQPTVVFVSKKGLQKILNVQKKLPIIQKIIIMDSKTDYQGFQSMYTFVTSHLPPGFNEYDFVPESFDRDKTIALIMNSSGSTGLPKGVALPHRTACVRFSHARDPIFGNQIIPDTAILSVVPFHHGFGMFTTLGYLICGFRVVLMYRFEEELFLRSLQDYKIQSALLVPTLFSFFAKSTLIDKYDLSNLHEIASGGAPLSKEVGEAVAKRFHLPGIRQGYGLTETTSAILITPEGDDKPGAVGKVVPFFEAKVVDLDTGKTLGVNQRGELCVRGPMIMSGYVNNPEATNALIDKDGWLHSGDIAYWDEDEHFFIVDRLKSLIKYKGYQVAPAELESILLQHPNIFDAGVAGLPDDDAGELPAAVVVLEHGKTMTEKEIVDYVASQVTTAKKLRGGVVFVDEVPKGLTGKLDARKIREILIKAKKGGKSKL

[10] = system: Wnt5a (protein binding on small-molecule microarray); test: small molecules binding Wnt5a protein – biophysical, small-molecule microarray, 635/667 nm fluorescence, primary screen (AID 1142); details: 635 nm fluorescence, higher = more signal;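 also: fluorescence read at 667 nm with signal to noise per printed feature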
[11] = ATP-based viability of Huh7 replicon cells – cell-based, CellTiter-Glo luminescence, basal, 48 h, cytotoxicity control for HCV replication inhibitor project, primary screen (AID 1143); details: higher = more signal, called active from +8 up or from −8 down;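 also: Huh7 hepatoma cells carrying a hepatitis C replication reporter with no stimulus; test concentration not given here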
[12] = Pseudomonas biofilm growth suppression – PAO1 strain, BacTiter-Glo luminescence, LB-PBS, primary screen (AID 1144); details: P. aeruginosa PAO1 biofilm, 12 h, higher = more signal
[13] = basal CRE-LacZ reporter activity in PC12 – cell-based, unstimulated, primary screen (AID 1145); details: no forskolin, luminescence, 4.5 h, higher = more signal, called active from +8 up or from −8 down
[14] = forskolin-driven CRE-LacZ activity in PC12 – cell-based, CRE-LacZ reporter, forskolin-stimulated, primary screen (AID 1146); details: luminescence, 4.5 h, higher = more signal, called active from +8 up or from −8 down;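 also: PC12 cells with 6xCRE LacZ reporter stimulated by forskolin 10 µM; beta-galactosidase reporter signal reflecting CREB driven transcription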
[15] = molecular target: Streptavidin (Streptomyces avidinii) (UniProt P22629); test: compounds binding control protein streptavidin – biophysical, small-molecule microarray, 635/667 nm fluorescence, artefact control for SMM compound annotation, primary screen (AID 1147); details: higher = more signal;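 also: signal reflects streptavidin binding to arrayed compounds as a control protein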
Streptavidin (Streptomyces avidinii), sequence (P22629 whole entry, looked up): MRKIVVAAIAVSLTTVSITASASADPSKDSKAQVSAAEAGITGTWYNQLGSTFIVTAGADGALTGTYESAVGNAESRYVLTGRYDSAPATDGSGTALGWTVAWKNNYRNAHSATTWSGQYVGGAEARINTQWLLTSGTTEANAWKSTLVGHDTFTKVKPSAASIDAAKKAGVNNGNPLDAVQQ

[16] = probe aInhba binding on compound microarray – biochemical, small-molecule microarray, 635/667 nm fluorescence, primary screen (AID 1148); details: higher = more signal;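 also: score merges 667nm spot fluorescence with signal-to-noise for antibody binding to printed compounds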
Torsin-1A (Homo sapiens) [17] = molecular target: Torsin-1A (Homo sapiens) (UniProt O14656); test: TOR1A wild-type binding on microarray – cell lysate, small-molecule microarray, lysate, 635/667 nm, primary screen (AID 1149); details: COS7 hTOR1A-WT lysate, 635 nm fluorescence, higher = more signal
Torsin-1A (Homo sapiens), sequence (O14656 whole entry, looked up): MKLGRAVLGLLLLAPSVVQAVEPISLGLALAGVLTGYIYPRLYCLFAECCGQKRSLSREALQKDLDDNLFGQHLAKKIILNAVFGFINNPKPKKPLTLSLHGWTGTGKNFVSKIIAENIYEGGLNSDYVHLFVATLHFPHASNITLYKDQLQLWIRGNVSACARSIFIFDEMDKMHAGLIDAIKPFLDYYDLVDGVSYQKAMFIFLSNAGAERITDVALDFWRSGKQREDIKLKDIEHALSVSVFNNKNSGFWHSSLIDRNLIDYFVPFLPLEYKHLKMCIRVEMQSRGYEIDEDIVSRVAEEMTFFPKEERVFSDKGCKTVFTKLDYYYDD

Torsin-1A (Homo sapiens) [18] = molecular target: Torsin-1A (Homo sapiens) (UniProt O14656); test: torsin A mutant lysate binding on microarrays – cell lysate, small-molecule microarray, COS7 lysate, 635/667 nm fluorescence, primary screen (AID 1150); details: COS7 hTOR1A mutant lysate, 635 nm fluorescence, higher = more signal;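 also: score pools 667 nm emission and signal to noise measuring lysate protein binding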
[19] = system: Sonic hedgehog protein (Shh); test: Sonic hedgehog microarray binding compounds – biochemical, small-molecule microarray, 635/667 nm fluorescence, primary screen (AID 1151); details: 635 nm fluorescence, higher = more signal;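 also: Shh protein binding to compounds spotted on small-molecule microarray slides; score combines spot fluorescence intensity with signal-to-noise across triplicate slides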

`CC(CCC(=O)OC[C@H]1O[C@H](C#Cc2ccccc2)C=C[C@@H]1Oc1ccc(C)cc1)=NO[C@H](C)c1cn([C@@H]2COC[C@H]2O)nn1` showed a composite z-score [1] of 0.254, a composite z-score [2] of -0.0794 and a composite z-score [3] of 0.0652. It also gave a composite z-score [4] of 0.666, a composite z-score [5] of 0.273 and a composite z-score [6] of 0.162. For the same compound, the z-score [7] was -0.262, the composite z-score (Lefty1) was 0.317 and the composite z-score [8] was 0.299. The z-score [9] was -2.18 (inactive), the composite z-score [10] was -0.0352 and the z-score [11] was -0.783 (inactive). For the same compound, the z-score [12] was -0.763 (inactive), the z-score [13] was 3.17 (inactive) and the z-score [14] was -0.0087 (inactive). For the same compound, the composite z-score [15] was 0.197, the composite z-score [16] was -0.101 and the composite z-score (Torsin-1A (Homo sapiens) [17]) was 0.587. For the same compound, the composite z-score (Torsin-1A (Homo sapiens) [18]) was 0.326 and the composite z-score [19] was 0.39.
Compound `CC(C)CON=C1[C@H]2CCn3c(=O)n(C)c(=O)n3[C@H]2[C@H](O)[C@@H]2O[C@H]12` has a composite z-score [1] of 0.457, a composite z-score [2] of 0.398 and a composite z-score [3] of 0.0335. For the same compound, the composite z-score [4] was 0.413, the composite z-score [5] was 0.581 and the composite z-score [6] was 0.411. For the same compound, the z-score [7] was 0.563, the composite z-score (Lefty1) was 1.02 and the composite z-score [8] was 0.324. For the same compound, the z-score [9] was -0.571 (inactive), the composite z-score [10] was 0.0208 and the z-score [11] was 0.736 (inactive). For the same compound, the z-score [12] was -0.279 (inactive), the z-score [13] was 0.252 (inactive) and the z-score [14] was -0.28 (inactive). It also gave a composite z-score [15] of 0.212, a composite z-score [16] of -0.0405 and a composite z-score (Torsin-1A (Homo sapiens) [17]) of 0.558. For the same compound, the composite z-score (Torsin-1A (Homo sapiens) [18]) was -0.0543 and the composite z-score [19] was 0.637.
Compound `CC1(C)O[C@H]2O[C@H]([C@H](O)CON=C3[C@H]4CCn5c(=O)n(-c6ccccc6)c(=O)n5[C@H]4[C@H](O)[C@@H]4O[C@H]34)[C@H](O)[C@H]2O1` has a composite z-score [1] of 0.455, a composite z-score [2] of -0.282 and a composite z-score [3] of -0.282. The composite z-score [4] was 0.0946, the composite z-score [5] was 0.154 and the composite z-score [6] was 0.947. The z-score [7] was -0.994, the composite z-score (Lefty1) was 0.222 and the composite z-score [8] was 0.0136. The z-score [9] was 0.0158 (inactive), the composite z-score [10] was 0.0179 and the z-score [11] was -0.279 (inactive). For the same compound, the z-score [12] was -0.295 (inactive), the z-score [13] was 0.494 (inactive) and the z-score [14] was 0.771 (inactive). The composite z-score [15] was 0.0676, the composite z-score [16] was -0.154 and the composite z-score (Torsin-1A (Homo sapiens) [17]) was 0.43. The composite z-score (Torsin-1A (Homo sapiens) [18]) was -0.0174 and the composite z-score [19] was -0.217.
`CC(CCN1CCc2nc(-c3ccccc3)c(-c3ccccc3)cc2C1)=NO[C@H](C)c1cn([C@H](CO)Cc2ccccc2)nn1` showed a composite z-score [1] of 0.955, a composite z-score [2] of 0.137 and a composite z-score [3] of 0.0132. For the same compound, the composite z-score [4] was 0.689, the composite z-score [5] was 0.677 and the composite z-score [6] was 0.882. For the same compound, the z-score [7] was 2.22, the composite z-score (Lefty1) was 0.313 and the composite z-score [8] was 0.158. The z-score [9] was -0.595 (inactive), the composite z-score [10] was 0.136 and the z-score [11] was -2.39 (inactive). The z-score [12] was -0.413 (inactive), the z-score [13] was 0.987 (inactive) and the z-score [14] was 1.11 (inactive). For the same compound, the composite z-score [15] was 0.545, the composite z-score [16] was -0.0494 and the composite z-score (Torsin-1A (Homo sapiens) [17]) was 0.824. The composite z-score (Torsin-1A (Homo sapiens) [18]) was 1.23 and the composite z-score [19] was 0.565.
With `CO[C@@H](C(C)C)[C@@H](C)C1OC(=O)CC1O` (stereo not given in full) the composite z-score [1] was -0.647, the composite z-score [2] was -0.579 and the composite z-score [3] was 0.0539. For the same compound, the composite z-score [4] was -1.29, the composite z-score [5] was -0.989 and the composite z-score [6] was -0.278. The z-score [7] was 0.000179, the composite z-score (Lefty1) was -0.633 and the composite z-score [8] was -0.282. The z-score [9] was 0.159 (inactive), the composite z-score [10] was -0.124 and the z-score [11] was 0.265 (inactive). For the same compound, the z-score [12] was 0.446 (inactive), the z-score [13] was -0.0673 (inactive) and the z-score [14] was -0.0208 (inactive). The composite z-score [15] was -0.468, the composite z-score [16] was -0.158 and the composite z-score (Torsin-1A (Homo sapiens) [17]) was -0.118. For the same compound, the composite z-score (Torsin-1A (Homo sapiens) [18]) was -0.0794 and the composite z-score [19] was -0.595.
